# Experimental data from PMC5540273 (PLoS ONE, 2017).
# Read-outs that look alike come from different tables or passages of the source.
# How the values were obtained:
# SNARK = test system: T1, SNARK; settings: concentration: 1 μM, replicates: in singlicate; n = 1
# T1 construct: gene NUAK2
# SNRK = settings: concentration: 1 μM, replicates: in singlicate; n = 1
# SRC = settings: concentration: 1 μM, replicates: in singlicate; n = 1
# SRMS = settings: concentration: 1 μM, replicates: in singlicate; n = 1
# SRPK1 = settings: concentration: 1 μM, replicates: in singlicate; n = 1
# SRPK2 = settings: concentration: 1 μM, replicates: in singlicate; n = 1
# SRPK3 = settings: concentration: 1 μM, replicates: in singlicate; n = 1
# STK16 = settings: concentration: 1 μM, replicates: in singlicate; n = 1
# STK33 = settings: concentration: 1 μM, replicates: in singlicate; n = 1
# STK35 = settings: concentration: 1 μM, replicates: in singlicate; n = 1
# STK36 = settings: concentration: 1 μM, replicates: in singlicate; n = 1
# STK39 = settings: concentration: 1 μM, replicates: in singlicate; n = 1
# SYK = settings: n = 1
# SgK110 = settings: concentration: 1 μM, replicates: in singlicate; n = 1
# TAK1 = test system: T2, TAK1; settings: concentration: 1 μM, replicates: in singlicate; n = 1
# T2 construct: gene MAP3K7
# TAOK1 = settings: concentration: 1 μM, replicates: in singlicate; n = 1
# TAOK2 = settings: concentration: 1 μM, replicates: in singlicate; n = 1
# TAOK3 = settings: concentration: 1 μM, replicates: in singlicate; n = 1
# TBK1 = settings: concentration: 1 μM, replicates: in singlicate; n = 1
# TEC = settings: concentration: 1 μM, replicates: in singlicate; n = 1
# [1] = concentration: 1 μM, replicates: in singlicate
# 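Note: KINOMEscan kinase panel screen.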
smiles,measurement,setting,value
CCn1cnc2c(NCc3ccccc3)ncnc21 [SKF-96418],%Inh,SNARK,0%
same,%Inh,SNRK,0%
same,%Inh,SRC,0%
same,%Inh,SRMS,26%
same,%Inh,SRPK1,0%
same,%Inh,SRPK2,47%
same,%Inh,SRPK3,18%
same,%Inh,STK16,0%
same,%Inh,STK33,0%
same,%Inh,STK35,0%
same,%Inh,STK36,0%
same,%Inh,STK39,16%
same,%Inh,SYK; [1],0%
same,%Inh,SgK110,0%
same,%Inh,TAK1,0%
same,%Inh,TAOK1,0%
same,%Inh,TAOK2,27%
same,%Inh,TAOK3,0%
same,%Inh,TBK1,17%
same,%Inh,TEC,0%
COc1cccc(-c2nc(-c3ccccc3)[nH]c2-c2ccncc2)c1 [SB-610250],%Inh,SNARK,0%
same,%Inh,SNRK,0%
same,%Inh,SRC,21%
same,%Inh,SRMS,0%
same,%Inh,SRPK1,25%
same,%Inh,SRPK2,0%
same,%Inh,SRPK3,0%
same,%Inh,STK16,9%
same,%Inh,STK33,5%
same,%Inh,STK35,0%
same,%Inh,STK36,30%
same,%Inh,STK39,19%
same,%Inh,SYK; [1],23%
same,%Inh,SgK110,20%
same,%Inh,TAK1,0%
same,%Inh,TAOK1,0%
same,%Inh,TAOK2,0%
same,%Inh,TAOK3,0%
same,%Inh,TBK1,0%
same,%Inh,TEC,4%
Cc1cccc(Nc2nc(N[C@H]3CCCC[C@H]3N)ncc2C(N)=O)c1.Cl [GSK986310],%Inh,SNARK,39%
same,%Inh,SNRK,11%
same,%Inh,SRC,65%
same,%Inh,SRMS,0%
same,%Inh,SRPK1,44%
same,%Inh,SRPK2,0%
same,%Inh,SRPK3,0%
same,%Inh,STK16,24%
same,%Inh,STK33,55%
same,%Inh,STK35,28%
same,%Inh,STK36,58%
same,%Inh,STK39,12%
same,%Inh,SYK; 1 µM,99.4%
same,%Inh,SgK110,55%
same,%Inh,TAK1,90.3%
same,%Inh,TAOK1,32%
same,%Inh,TAOK2,0%
same,%Inh,TAOK3,3%
same,%Inh,TBK1,17%
same,%Inh,TEC,23%
COc1cccc2c(-c3ccncc3)c(-c3ccc(F)cc3)nn12 [GW468513],%Inh,SNARK,9%
same,%Inh,SNRK,0%
same,%Inh,SRC,1%
same,%Inh,SRMS,0%
same,%Inh,SRPK1,0%
same,%Inh,SRPK2,0%
same,%Inh,SRPK3,2%
same,%Inh,STK16,5%
same,%Inh,STK33,1%
same,%Inh,STK35,0%
same,%Inh,STK36,54%
same,%Inh,STK39,14%
same,%Inh,SYK; [1],0%
same,%Inh,SgK110,0%
same,%Inh,TAK1,0%
same,%Inh,TAOK1,0%
same,%Inh,TAOK2,0%
same,%Inh,TAOK3,0%
same,%Inh,TBK1,2%
same,%Inh,TEC,4%
CCn1c(-c2nonc2N)nc2c(-c3ccccc3)ncc(OCCCN)c21.O=C(O)C(F)(F)F.O=C(O)C(F)(F)F [GSK260205],%Inh,SNARK,0%
same,%Inh,SNRK,57%
same,%Inh,SRC,0%
same,%Inh,SRMS,0%
same,%Inh,SRPK1,22%
same,%Inh,SRPK2,0%
same,%Inh,SRPK3,0%
same,%Inh,STK16,0%
same,%Inh,STK33,0%
same,%Inh,STK35,0%
same,%Inh,STK36,0%
same,%Inh,STK39,7%
same,%Inh,SYK; [1],19%
same,%Inh,SgK110,0%
same,%Inh,TAK1,0%
same,%Inh,TAOK1,0%
same,%Inh,TAOK2,0%
same,%Inh,TAOK3,0%
same,%Inh,TBK1,5%
same,%Inh,TEC,0%
CN(C)c1ncnc2nc[nH]c12 [SKF-31736],%Inh,SNARK,0%
same,%Inh,SNRK,0%
same,%Inh,SRC,0%
same,%Inh,SRMS,20%
same,%Inh,SRPK1,0%
same,%Inh,SRPK2,10%
same,%Inh,SRPK3,17%
same,%Inh,STK16,0%
same,%Inh,STK33,0%
same,%Inh,STK35,0%
same,%Inh,STK36,0%
same,%Inh,STK39,5%
same,%Inh,SYK; [1],0%
same,%Inh,SgK110,0%
same,%Inh,TAK1,0%
same,%Inh,TAOK1,0%
same,%Inh,TAOK2,26%
same,%Inh,TAOK3,3%
same,%Inh,TBK1,34%
same,%Inh,TEC,0%
Nc1ncc(-c2cn[nH]c2)c2scc(-c3ccc4c(c3)CCN4C(=O)Cc3ccccc3)c12 [GSK2593067],%Inh,SNARK,10%
same,%Inh,SNRK,0%
same,%Inh,SRC,69%
same,%Inh,SRMS,59%
same,%Inh,SRPK1,44%
same,%Inh,SRPK2,0%
same,%Inh,SRPK3,0%
same,%Inh,STK16,0%
same,%Inh,STK33,2%
same,%Inh,STK35,0%
same,%Inh,STK36,0%
same,%Inh,STK39,0%
same,%Inh,SYK; [1],25%
same,%Inh,SgK110,0%
same,%Inh,TAK1,0%
same,%Inh,TAOK1,0%
same,%Inh,TAOK2,0%
same,%Inh,TAOK3,0%
same,%Inh,TBK1,1%
same,%Inh,TEC,4%
COc1cccc(CC(=O)N2CCc3cc(-c4cn(C)c5ncnc(N)c45)ccc32)c1 [GSK2608899],%Inh,SNARK,35%
same,%Inh,SNRK,0%
same,%Inh,SRC,18%
same,%Inh,SRMS,4%
same,%Inh,SRPK1,14%
same,%Inh,SRPK2,0%
same,%Inh,SRPK3,20%
same,%Inh,STK16,9%
same,%Inh,STK33,2%
same,%Inh,STK35,0%
same,%Inh,STK36,17%
same,%Inh,STK39,22%
same,%Inh,SYK; [1],26%
same,%Inh,SgK110,0%
same,%Inh,TAK1,43%
same,%Inh,TAOK1,2%
same,%Inh,TAOK2,0%
same,%Inh,TAOK3,3%
same,%Inh,TBK1,25%
same,%Inh,TEC,19%
COc1cc(Nc2nccc(N3CCC(NC(=O)Nc4ccc5c(c4)OCO5)C3)n2)cc(OC)c1OC (centres unmarked) [GSK1379766],%Inh,SNARK,13%
same,%Inh,SNRK,0%
same,%Inh,SRC,0%
same,%Inh,SRMS,0%
same,%Inh,SRPK1,45%
same,%Inh,SRPK2,0%
same,%Inh,SRPK3,0%
same,%Inh,STK16,72%
same,%Inh,STK33,0%
same,%Inh,STK35,0%
same,%Inh,STK36,0%
same,%Inh,STK39,9%
same,%Inh,SYK; [1],39%
same,%Inh,SgK110,0%
same,%Inh,TAK1,0%
same,%Inh,TAOK1,0%
same,%Inh,TAOK2,0%
same,%Inh,TAOK3,0%
same,%Inh,TBK1,33%
same,%Inh,TEC,6%
CN(c1ccc(NC(=O)N2CCN(CCCN3CCOCC3)CC2)cc1)c1ccnc(Nc2ccc(CS(C)(=O)=O)cc2)n1.Cl [GW830899],%Inh,SNARK,0%
same,%Inh,SNRK,0%
same,%Inh,SRC,10%
same,%Inh,SRMS,0%
same,%Inh,SRPK1,56%
same,%Inh,SRPK2,9%
same,%Inh,SRPK3,46%
same,%Inh,STK16,74%
same,%Inh,STK33,0%
same,%Inh,STK35,88%
same,%Inh,STK36,5%
same,%Inh,STK39,0%
same,%Inh,SYK; [1],15%
same,%Inh,SgK110,0%
same,%Inh,TAK1,0%
same,%Inh,TAOK1,0%
same,%Inh,TAOK2,0%
same,%Inh,TAOK3,0%
same,%Inh,TBK1,53%
same,%Inh,TEC,0%
